Data published in PubChem BioAssay AID1159580 (chemical genetic matrix, 2015).
Values joined by “and” are separate entries in the source; they are usually repeats but may differ in a detail not shown here. Equal entries are not always repeated. About 2,000 (36%) of roughly 5,500 compounds were called active. Another 18% or so got no clear call; they are omitted. Cut-off read from the data, not from the text of the source: active = normalized growth mostly below about 0.91 (no sharp cut-off); inconclusive = no clear call, values can overlap the other calls; inactive = mostly above about 0.92. Some of the results follow.

Experiment: chemical genetic growth profiling, strain panel (AID 1159580);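 note: tested at 20 µM; growth read once vehicle control cultures reached saturation at 30 °C; 1 = growth at the plate median or of vehicle wells; lower values mean less growth of the strain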
Settings: S. cerevisiae deletion strains, growth OD

Measured: normalized growth

CC(C)NCC(O)COc1cccc2ccccc12 (stereo unspecified)
inactive: locus YAL013W, strain DEP1, hits give low values 1.01 | locus YAL021C, strain ccr4, hits give low values 0.971 | locus YAL026C, strain drs2, hits give low values 1.03 | locus YAL030W, strain snc1, hits give low values 1.02 | locus YAL040C, strain CLN3, hits give low values 1.01 and 0.981 | locus YBL061C, strain skt5, hits give low values 1.01 | locus YBR009C, strain hhf1, hits give low values 1 | locus YBR023C, strain chs3, hits give low values 1.01 | locus YBR171W, strain sec66, hits give low values 1.01 | locus YBR231C, strain swc5, hits give low values 1.02 | locus YBR279W, strain paf1, hits give low values 1.01 | locus YCL011C, strain gbp2, hits give low values 1.01 | locus YCL016C, strain dcc1, hits give low values 0.995 | locus YCL061C, strain MRC1 (second series), hits give low values 1 and 1.02 | locus YCL061C, strain MRC1, hits give low values 1.02 | locus YCL069W, strain vba3, hits give low values 1.01 | locus YCR088W, strain abp1, hits give low values 1.01 | locus YDL005C, strain med2, hits give low values 1.01 | locus YDL040C, strain nat1, hits give low values 1.01 | locus YDR001C, strain nth1, hits give low values 1.02 | locus YDR069C, strain doa4, hits give low values 1.01 | locus YDR137W, strain rgp1, hits give low values 1.02 | locus YDR150W, strain NUM1, hits give low values 1 | locus YDR159W, strain sac3, hits give low values 0.992 | locus YDR195W, strain ref2 1.02 | locus YDR297W, strain sur2, hits give low values 1.01 | locus YDR334W, strain swr1, hits give low values 1.04 | locus YDR335W, strain msn5, hits give low values 1.01 | locus YDR363W, strain ESC2, hits give low values 1.01 and 0.959 | locus YDR392W, strain spt3, hits give low values 1.02 | locus YEL003W, strain gim4, hits give low values 1.03 | locus YEL037C, strain rad23, hits give low values 1.01 | locus YEL061C, strain CIN8 (second series), hits give low values 1.02 | locus YER002W, strain NOP16, hits give low values 0.992 and 1.01 | locus YER015W, strain faa2, hits give low values 1.01 | locus YER016W, strain bim1, hits give low values 1.01 | locus YER111C, strain swi4, hits give low values 1.03 | locus YER155C, strain BEM2 (second series), hits give low values 1.05 | locus YFR010W, strain ubp6, hits give low values 1.02 | locus YGL167C, strain pmr1, hits give low values 1.02 | locus YGL173C, strain kem1, hits give low values 1.01 | locus YGL227W, strain vid30, hits give low values 1 | locus YGL240W, strain doc1, hits give low values 1.02 | locus YGL253W, strain hxk2, hits give low values 1.02 | locus YGR078C, strain PAC10, hits give low values 1.02 and 1.01 | locus YGR229C, strain SMI1, hits give low values 1.08 | locus YHR013C, strain ard1, hits give low values 0.965 | locus YHR027C, strain rpn1, hits give low values 1.01 | locus YHR030C, strain SLT2, hits give low values 1.01 | locus YHR079C, strain IRE1, hits give low values 1.02 | locus YHR142W, strain chs7, hits give low values 1.05 | locus YJL092W, strain hpr5, hits give low values 1.01 | locus YJL095W, strain BCK1 (second series), hits give low values 1 | locus YJL095W, strain BCK1, hits give low values 0.967 | locus YJL115W, strain asf1, hits give low values 1.01 | locus YJL129C, strain trk1, hits give low values 1.01 | locus YJL154C, strain vps35, hits give low values 1.01 | locus YJL164C, strain tpk1, hits give low values 0.997 | locus YJL166W, strain qcr8, hits give low values 1.01 | locus YJR066W, strain TOR1, hits give low values 0.996 | locus YJR075W, strain HOC1, hits give low values 1.01 and 1 | locus YKL160W, strain elf1, hits give low values 1.01 | locus YKR026C, strain gcn3, hits give low values 1.01 | locus YKR091W, strain srl3, hits give low values 1.02 | locus YLL001W, strain dnm1, hits give low values 1.02 | locus YLL026W, hits give low values 1.01 | locus YLL041C, strain sdh2, hits give low values 1.01 | locus YLR027C, strain aat2, hits give low values 1.01 | locus YLR113W, strain HOG1, hits give low values 0.976 | locus YLR221C, strain rsa3, hits give low values 0.972 | locus YLR258W, strain gsy2, hits give low values 1 | locus YLR262C, strain YPT6 (second series), hits give low values 1 | locus YLR320W, strain mms22, hits give low values 0.997 | locus YLR342W, strain FKS1, hits give low values 1.01 | locus YLR357W, strain rsc2, hits give low values 1.07 | locus YLR370C, strain arc18, hits give low values 1.01 | locus YLR384C, strain iki3, hits give low values 1.01 | locus YML120C, strain ndi1, hits give low values 1.01 | locus YMR058W, strain fet3, hits give low values 1.02 | locus YMR125W, strain sto1, hits give low values 1.07 | locus YMR129W, hits give low values 1.01 | locus YMR205C, strain PFK2, hits give low values 1.02 | locus YMR231W, strain pep5, hits give low values 1.01 | locus YMR263W, strain SAP30, hits give low values 1 | locus YMR307W, strain GAS1, hits give low values 1.01 | locus YNL071W, strain lat1, hits give low values 1.01 | locus YNL128W, strain TEP1, hits give low values 0.995 | locus YNL175C, strain NOP13, hits give low values 1.02 and 1.01 | locus YNL183C, strain NPR1, hits give low values 1.01 | locus YNL197C, strain WHI3, hits give low values 1 and 1.01 | locus YNL209W, strain ssb2, hits give low values 1 | locus YNL224C, strain SQS1, hits give low values 1.01 and 1.02 | locus YNL248C, strain rpa49, hits give low values 1.04 | locus YNL322C, strain KRE1 (second series), hits give low values 1 | locus YNL322C, strain KRE1, hits give low values 1.01 | locus YNR049C, strain mso1, hits give low values 1.01 | locus YOR001W, strain rrp6, hits give low values 1.02 | locus YOR070C, strain gyp1, hits give low values 1.01 | locus YOR080W, strain dia2, hits give low values 1.02 | locus YOR083W, strain WHI5 (second series), hits give low values 1.02 and 0.993 | locus YOR083W, strain WHI5, hits give low values 1.01 | locus YOR106W, strain vam3, hits give low values 1.03 | locus YOR231W, strain MKK1, hits give low values 1.01 | locus YOR265W, strain rbl2, hits give low values 1.02 | locus YOR270C, strain vph1, hits give low values 1.06 | locus YOR290C, strain snf2, hits give low values 1.01 | locus YPL051W, strain arl3, hits give low values 1 | locus YPL078C, strain atp4, hits give low values 1.06 | locus YPL106C, strain sse1, hits give low values 0.985 | locus YPL240C, strain hsp82, hits give low values 0.993 | locus YPL256C, strain CLN2, hits give low values 1.02
